Compounds with a hit are over-represented: about 2.8% of the library has one in this group of screens.
Peg3 prom inh-1: Peg3 promoter-driven luciferase inhibitors, primary screen, cell-based, HeLa, luciferase luminescence; HeLa PEG-Prom luciferase reporter, overnight; inhibition, % at 20 µM; 1.7% of 360,000 active; AID 588405, 2011;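 active means inhibition of at least 50% at 20 µM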
CF NFkB block: inhibitors of PAF-induced NF-kB signaling, primary screen, cell-based, GFP fluorescence, uHTS; KKLEB NF-kB-GFP reporter, GFP fluorescence overnight; 0.86% of 360,000 active; inhibition, % at 5 µM; AID 588850, 2011;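 active means at least 50% inhibition at 5 µM, scaled per plate between neutral and stimulator controls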;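 further: PAF is a Pseudomonas aeruginosa culture filtrate used as stimulus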
B2AR ag: beta2AR agonists driving receptor internalization, primary screen, cell-based, FAP fluorogen, flow cytometry; Beta-2 adrenergic receptor (Homo sapiens), P07550; Am2.2-beta2AR cells; response, % (no concentration beside the values); 0.43% of 340,000 active;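 active means response above a set limit, near 3 SD of response in nonfluorescent compounds, cut at about 42% in these data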
Target sequence (P07550 whole entry, looked up): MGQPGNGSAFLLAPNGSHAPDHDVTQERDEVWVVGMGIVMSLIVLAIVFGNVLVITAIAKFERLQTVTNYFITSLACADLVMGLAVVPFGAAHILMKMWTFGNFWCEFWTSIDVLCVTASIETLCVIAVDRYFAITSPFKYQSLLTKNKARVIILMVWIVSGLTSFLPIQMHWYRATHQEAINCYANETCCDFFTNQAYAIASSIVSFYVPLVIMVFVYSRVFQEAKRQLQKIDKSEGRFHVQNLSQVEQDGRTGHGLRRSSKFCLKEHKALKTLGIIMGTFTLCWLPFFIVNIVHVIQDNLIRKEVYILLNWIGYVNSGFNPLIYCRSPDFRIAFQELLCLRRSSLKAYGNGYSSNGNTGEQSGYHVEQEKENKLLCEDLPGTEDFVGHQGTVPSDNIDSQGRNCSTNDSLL
KKLEB tox: cytotoxicity in KKLEB CF airway cells, primary screen, cytotoxicity control for CF NF-kB inhibitor project, cell-based, uHTS, fluorescence assay plates; AID 602141, 2011; 0.36% of 360,000 active; activity change (cytotoxicity), % at 5 µM; KKLEB CF airway cells viability, ATPlite luminescence, overnight; stronger effect = lower value; cells stimulated with P. aeruginosa culture filtrate;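 active means corrected activity change at or below -50% at 5 µM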
MITF TRPM1 inh: inhibitors of MITF-dependent TRPM1 promoter reporter, primary screen, cell-based, SK-MEL-5, single point, luciferase; inhibition, % at 12.5 µM; AID 488899, 2010; 0.83% of 330,000 active; SK-MEL-5 TRPM1 promoter luciferase, 24 h;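 active means mean inhibition across replicates of 60% or more, whatever share of single replicates reaches that level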
HIF-2a block: HIF-2a reporter inhibitors, primary screen, luminescence, 786-0 RCC cells. 0.72% of 360,000 active. 786-0 RCC cells HIF-2a reporter, luciferase luminescence, overnight. inhibition, % at 18.8 µM;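 active means inhibition of the luminescence signal of 40% or more relative to plate controls, in a single-dose primary screen at 18.75 µM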
Peg3 prom inh-2: Peg3 promoter reporter inhibitors, retest, confirmation, cell-based, HeLa, luciferase reporter, single concentration | 84% of 1,300 active | shares compounds with Peg3 prom inh-1 | HeLa PEG-Prom luciferase reporter, luminescence, overnight | inhibition, % at 20 µM | AID 602417, 2012;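 active means at 20 µM dose, 40% or more inhibition averaged across four replicates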
CF NFkB conf: inhibitors of PAF-induced NF-kB signaling, retest, confirmation, cell-based, GFP fluorescence, single concentration; 64% of 1,300 active; inhibition, % at 5 µM; KKLEB CF airway cells, overnight; AID 602472, 2012; shares compounds with CF NFkB block; in the data active means inhibition above about 40%;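 further: stimulus PAF is a Pseudomonas aeruginosa filtrate and not platelet activating factor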
Mdm2 MdmX conf: retested Mdm2-MdmX interaction blockers, confirmation, cell-based, luminescence, single concentration, set 2. shares compounds with HIF-2a block. inhibition, % at 8 µM. SaOS-2 split-luciferase Mdm2/MdmX complementation. 99% of 740 active. AID 504601, 2011;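 active means mean inhibition of the luminescence signal across two replicates at or above 26 percent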
HIF-2a inh conf: HIF-2a reporter inhibitor retest, confirmation, luminescence, 786-0 RCC cells; shares compounds with HIF-2a block; HIF-2a luciferase reporter luminescence, overnight; inhibition, % at 18.8 µM; 56% of 1,800 active; AID 651580, 2012;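 active means mean inhibition across four replicates of at least 40 percent at the single tested concentration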
HIF-1a cs: HIF-1a luciferase reporter signal reduction – MiaPaCa-2 cells, single concentration, counter-screen for HIF-2a inhibitor project, confirmation; shares compounds with HIF-2a block; MiaPaCa-2 HIF-1a luciferase reporter, desferoxamine, overnight; inhibition, % at 18.8 µM; 72% of 1,800 active;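 active means mean inhibition of the reporter signal across four replicates at the single tested dose of 50% or more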
Each line names hits and unclear results; the compound was inactive in the other large screens (follow-up assays come after a bar, where shown).

Cc1cnc(NC(=O)C2CC(=O)N(c3cccc(Cl)c3)C2)s1 (stereo not drawn)	Peg3 prom inh-1 107, CF NFkB block 78 | Peg3 prom inh-2 94 | CF NFkB conf 86
O=C(NCCCN1CCCC1)c1[nH]c(C(F)(F)F)nc1-c1ccccc1	none (no result: B2AR ag, MITF TRPM1 inh)
Cc1ccccc1CSCC1Nc2ccc(C(=O)NCCc3ccccc3)cc2NC1=O (stereo not drawn)	none (no result: B2AR ag, MITF TRPM1 inh)
O=C(Nc1ccc(-c2nc3ccccc3o2)cc1)c1ccc(N2CCOCC2)c([N+](=O)[O-])c1	Peg3 prom inh-1 51, CF NFkB block 52, KKLEB tox -51 | Peg3 prom inh-2 48
COc1ccc(-c2oc3ccc(-c4cc(OC)c(OC)c(OC)c4)cc3c2C#Cc2ccccn2)cc1	Peg3 prom inh-1 54, CF NFkB block 72 | Peg3 prom inh-2 51 | CF NFkB conf inactive
COc1ccc(Nc2nc(-c3ccccc3)nc3ccccc23)cc1S(=O)(=O)N1CCOCC1	Peg3 prom inh-1 62, CF NFkB block 89 | Peg3 prom inh-2 59 | CF NFkB conf 75
CCc1nccn1C(=O)c1cnn2c(C(F)F)cc(-c3ccc(C)cc3)nc12	Peg3 prom inh-1 61, CF NFkB block 68 | Peg3 prom inh-2 93 | CF NFkB conf 91
CCOC(=O)c1c(NC(C)=O)sc2c(OCC(O)CN(CC)CC)c(Br)ccc12 (stereo not drawn)	Peg3 prom inh-1 86, HIF-2a block 78 | Peg3 prom inh-2 98 | HIF-2a inh conf inactive | HIF-1a cs 106
Cc1onc(-c2c(F)cccc2Cl)c1C(=O)Oc1ccccc1	none (no result: B2AR ag, MITF TRPM1 inh)
CCc1nc(Sc2nnnn2-c2ccccc2)c2c3c(sc2n1)CCCC3	Peg3 prom inh-1 60, CF NFkB block 59 | Peg3 prom inh-2 61 | CF NFkB conf inactive
Cc1cc2cc(CCNC(=O)C(=O)c3c[nH]c4ccccc34)c(=O)[nH]c2cc1C	Peg3 prom inh-1 59, CF NFkB block 59 | Peg3 prom inh-2 59 | CF NFkB conf 52
C=CCn1nc([N+](=O)[O-])nc1Sc1cccc2cccnc12	Peg3 prom inh-1 54 | Peg3 prom inh-2 inactive
Cc1ccc(-n2cc(-c3ccccc3)c3c(N4CCOCC4)ncnc32)cc1	Peg3 prom inh-1 67, CF NFkB block 84 | Peg3 prom inh-2 63 | CF NFkB conf 87
C=CCN1[C@@H](Cc2ccccc2)COc2cc(N3CCSCC3)ccc2S1(=O)=O	none (no result: Peg3 prom inh-1, CF NFkB block, B2AR ag, KKLEB tox, MITF TRPM1 inh)
COc1ccc(/C=C2\C(=O)ON=C2c2ccccc2)cc1OC	none (no result: MITF TRPM1 inh)
CC(=O)c1sc2c(c1OC(=O)c1ccc(Cl)cc1Cl)c(=O)n(-c1ccccc1)c(=S)n2-c1ccccc1	Peg3 prom inh-1 80, CF NFkB block 54, MITF TRPM1 inh 63 | Peg3 prom inh-2 59
CCOC(=O)c1ccc2ncc(C(=O)OCC)c(NCCN3CCOCC3)c2c1	none
CS(=O)(=O)N1Cc2cc(C(=O)NCC3CC3)nc(-c3cccc(-c4cccnc4)c3)c2[C@@H]1CCO	none (no result: Peg3 prom inh-1, CF NFkB block, B2AR ag, KKLEB tox, MITF TRPM1 inh)
COc1cccc(CNC(=O)c2ccc(OCC(=O)N3CCOCC3)c(OC)c2)c1	none
COCCN1Cc2cccc(C(=O)Nc3ccc(-c4nc5ccccc5[nH]4)cc3)c2C1=O	none
O=C(O)c1ccc(N/N=C/c2ccc(OC(=O)c3cccc(Cl)c3)cc2)cc1	Peg3 prom inh-1 69, MITF TRPM1 inh 78, HIF-2a block 72 | Peg3 prom inh-2 64 | HIF-2a inh conf 83 | HIF-1a cs 83
CCOC(=O)N1CCN(C(=O)c2cc3n(n2)C(C(F)(F)F)CC(c2ccc4c(c2)OCO4)N3)CC1 (stereo not drawn)	none
COc1ccccc1/C=N/Nc1cc(C)nc2ccc(C)cc12	none
O=C1C2C3C=CC(C3)C2C(=O)N1c1cccc(-c2nc3ccccc3o2)c1 (stereo not drawn)	none
Oc1ccccc1C=NN1CCCCCC1	none
O=C(NCCN1CCC(n2c(=O)[nH]c3ccccc32)CC1)c1ccc(Cl)cc1Cl	none (no result: Peg3 prom inh-1, CF NFkB block, B2AR ag, KKLEB tox, MITF TRPM1 inh)
CS(=O)(=O)c1ccc2nc(NC(=O)CCS(=O)(=O)c3ccccc3)sc2c1	Peg3 prom inh-1 71, CF NFkB block 75 | Peg3 prom inh-2 47 | CF NFkB conf 64
O=C(C[C@H]1CC[C@H]2[C@@H](COC[C@@H](O)CN2C(=O)c2cnccn2)O1)NCc1ccc(Oc2ccccc2)cc1	none (no result: Peg3 prom inh-1, CF NFkB block, B2AR ag, KKLEB tox, MITF TRPM1 inh)
O=C(CCN1C(=O)S/C(=C\c2ccccc2)C1=O)N1CCCCC1	none
O=C1C=CC(=O)N1c1ccc(-c2nc3ccccc3o2)cc1	Peg3 prom inh-1 108, CF NFkB block 51 (no result: B2AR ag, MITF TRPM1 inh) | Peg3 prom inh-2 97 | CF NFkB conf inactive
COc1ccc(OCCNC2CCCC2)cc1	none
COC(=O)[C@H]1C[C@H](OC(=O)NC2CC2)[C@@]2(O)CN(S(=O)(=O)c3ccc(C)cc3)CC2[C@H]1C(=O)OC (stereo partly drawn)	none (no result: B2AR ag, MITF TRPM1 inh)
OC[C@@H]1CN(Cc2ccco2)C[C@H](n2cnc3c(NC4CCCC4)ncnc32)O1	none (no result: B2AR ag, MITF TRPM1 inh)
CN(C)c1ccc(C(C(=O)NCc2ccccc2)N(Cc2ccco2)C(=O)c2snc(C(N)=O)c2N)cc1 (stereo not drawn)	Peg3 prom inh-1 61, CF NFkB block 99 | Peg3 prom inh-2 45 | CF NFkB conf 89
COc1cccc(NC(=O)CSc2nc3c(sc4ccccc43)c(=O)n2CCN(C)C)c1	none
COC(=O)N1CCCCC1c1cc(C(=O)N2CCOCC2)no1 (stereo not drawn)	none (no result: B2AR ag, MITF TRPM1 inh)

Screens: PubChem, several laboratories
